# Measured values reported in ChEMBL document CHEMBL3988442, “University of Dundee, Small-Polar-MMV Screening Library” (2021).
# The campaign covered roughly 48,000 compounds. About 13,000 (27%) showed an effect of 50% or more. This is one part of the list.
# Tested on: Wolbachia pipientis
# Assay: Anti-Wolbachia Cell-Based Screen
# Assay type: functional
# Set-up: scale not given: in the data most compounds retested in dose-response had high values
# Settings: 5 µM
row,Compound,Percent Effect
1,CCNc1ncc(C(=O)NCCNc2ccncc2C)cn1,11.05%
2,Cc1noc(C)c1-c1nc(C2CCCN(C(=O)CCN)C2)ccc1CO (stereo not given),106.6%
3,Cc1nc(C)n(CC2CCCN2Cc2cc(C)on2)n1 (stereo not given),-8.278%
4,Cn1cc(C2CCCN2C(=O)c2ccc(OCC3CC3)nc2)cn1 (stereo not given),114.7%
5,CN1CCC(c2cccc(Cc3ccc(C(F)(F)F)cc3)n2)CC1,90.57%
6,Cc1cccc(NC(=O)C2CCCN2C(=O)c2ccco2)c1C (stereo not given),-37.39%
7,CO[C@@H]1CCN(S(=O)(=O)c2cn(C)cn2)[C@H]1Cc1ccncc1.O=C(O)C(F)(F)F,7.215%
8,Cc1csc(C(C)(C)NCC(=O)N2CCCC(C(N)=O)C2)n1 (stereo not given),-19.83%
9,O=S(=O)(NCCc1c[nH]c2ccc(F)cc12)C1CCOCC1,-14.21%
10,Cc1ncc(C)c(N2CCCC(CO)(Cc3cccc(Cl)c3)C2)n1 (stereo not given),-4.145%
11,O=C(CSc1ccccc1)N1CCc2c(ncnc2N2CCOCC2)C1,3.982%
12,Cc1ccc(S(=O)(=O)N2CCC3(CC(C(=O)NCC4CC4)=NO3)C2)cc1 (stereo not given),-17.63%
13,COc1ccc(OCCN(C)S(=O)(=O)N2CCOCC2)cc1,-3.974%
14,CN(Cc1ccc([S+](C)[O-])cc1)c1ccc(Cl)cn1 (stereo not given),-11.61%
15,C=C(C)COc1ccccc1C(=O)N1CCC2(CC1)CN(C)CCN2C,12.34%
16,O=C(Nc1cccc2c1CCCC2)C1CCCN1c1nccs1 (stereo not given),15.72%
17,O=C1Nc2ccccc2CC12CCCN2Cc1ccc(F)cc1 (stereo not given),106.5%
18,CC(C)NS(=O)(=O)c1cc(C(=O)O)cc(-c2ccccc2CO)c1,11.88%
19,Cn1cc(CCC(=O)N2CCN(Cc3ccncc3)CC2)cn1,-1.736%
20,CC(C)(C)OC(=O)NC1CCC(NC(=O)c2ccc[nH]2)CC1 (stereo not given),-46.12%
21,COc1ccc(C(C)N(C)Cc2c(C3CC3)[nH]c3ncccc23)cc1.Cl (stereo not given),91.7%
22,NC(=O)c1cc(C2CCCN(C(=O)CCc3cscn3)C2)n[nH]1 (stereo not given),0.5679%

row,Compound,Percent Effect
1,Cc1nc(NC(=O)N(C)Cc2ccsc2)nn1C,1.412%
2,Cc1nnc(CN(C)CCCOc2ccc(Cl)cc2)o1,-9.497%
3,CNc1cc(CCNC(=O)C2CCCC2)nc(-c2ccccn2)n1,117%
4,O=C(NCCNc1cnccn1)N1CCN(Cc2cccnc2)CC1,1.12%
5,CC(C)N(C)Cc1cnc2n1CCN(C(=O)Cc1ccsc1)C2.O=C(O)C(F)(F)F,75.58%
6,Cc1nsc(NCCNS(=O)(=O)c2ccccc2)n1,-9.26%
7,CCC(CC)NC(=O)c1ncn2c1CN(CC)S(=O)(=O)c1ccccc1-2.O=C(O)C(F)(F)F,4.599%
8,COc1cccc(CN(Cc2ccco2)Cc2cnc(C)n2C)c1.O=C(O)CC(O)(CC(=O)O)C(=O)O,133.7%
9,Cc1ccc(CCC(=O)N2CCCC(n3cncn3)C2)c(C)c1 (stereo not given),-8.257%
10,CC(NC(=O)NCCOc1ccc(F)c(F)c1)c1nncn1C (stereo not given),2.072%
11,CN1CCCc2cc(CNC(=O)c3ccc(-n4cnnc4)cc3)ccc21,119.3%
12,NC(=O)c1csc(N2CCN(Cc3cccc4nsnc34)CC2)n1,-1.05%
13,CN1CCC(NC(=O)Nc2ccc(Cl)c(F)c2)C1=O (stereo not given),7.915%
14,O=C(C1CCS(=O)(=O)CC1)N1C[C@H]2CC[C@@H]1CN(Cc1ccccc1)C2,-12.98%
15,CS(=O)(=O)CCCN1CCOC2(CCc3ccccc32)C1 (stereo not given),-1.468%
16,CCOCC(=O)N1Cc2nccn2CC(CN2CCCC2)C1.O=C(O)C(F)(F)F (stereo not given),-4.064%
17,c1ccc(OCc2ccncc2)c(CNC2CCc3ncnn3C2)c1 (stereo not given),-0.3287%
18,Fc1ccc(OCCCN2CCOC(Cn3cncn3)C2)cc1 (stereo not given),3.822%
19,CS(=O)(=O)NC[C@@H]1OC[C@H]2CN(Cc3ccsc3)CC[C@H]21.O=C(O)C(F)(F)F,83.99%
20,COCC(=O)N1CCCN(C(=O)C2Cc3ccccc3CN2C)CC1 (stereo not given),-0.0278%
21,O=C(Cn1cccn1)N1CCC(Oc2cnccn2)CC1,4.434%
22,Cc1cccc(N2CCN(C(=O)C3CC4(CCNCC4)CN3)CC2)n1 (stereo not given),-9.883%

row,Compound,Percent Effect
1,CCc1cccc(NC(=O)CCC(=O)N(C)Cc2nc(C)c[nH]2)c1,-13.69%
2,CC(C)N(CC(=O)O)Cc1cccc(Br)c1.Cl,-4.939%
3,CC(C)c1nccn1CCCNC(=O)c1ccc(N(C)C)nc1,-4.813%
4,CCOC(=O)c1coc(N2CCC(C(O)CC(C)C)CC2)n1 (stereo not given),-3.785%
5,Cn1cc(CN2CC[C@H]3O[C@H](C(=O)NC4CC4)CC[C@H]32)c2ccccc21.O=C(O)C(F)(F)F,-3.833%
6,Cl.NC(CC1CCCC1)c1ccccc1 (stereo not given),-1.351%
7,CN1CCN(S(=O)(=O)c2ccc3c(c2)CN(C(=O)C(C)(C)C)CC3)CC1,-9.365%
8,CCn1cc(CN2CCCN(C(=O)CCc3cnn(C)c3)CC2)cn1,103.4%
9,CC(C)c1ccc(-n2cc(O)c(C(=O)N3CCC(C(N)=O)CC3)n2)cc1,-5.795%
10,c1csc(CN2CCC3(CC2)COCCN3CC2CC2)n1,-11.56%
11,Cc1cc(CN2CCC(CNC(=O)c3cnc(C)nc3C)C2)[nH]n1 (stereo not given),-6.024%
12,O=C1OCCC1N1CCN(c2ccccn2)CC1 (stereo not given),0.5958%
13,CCNC(=O)[C@@H]1C[C@H](n2cc(CC3CCCCC3)nn2)CN1,16.21%
14,O=C(O)C(F)(F)F.O=C(O)C(F)(F)F.c1c(CN2CCCC2)nc2n1CCN(C1CCOCC1)C2,102.1%
15,CN(C)c1ncccc1CNC(=O)NCc1cccs1,101%
16,N#Cc1ccc(S(=O)(=O)NC(=O)c2ccc3c(c2)COC3)cc1,-13.21%
17,Cc1cccc(CN2C(=O)CCC23CCN(Cc2ccoc2)CC3)n1,102.5%
18,Cc1cnn(Cc2cc(F)ccc2F)c1NC(=O)NC1CC1,-2.224%
19,Cc1nnc(N2CCN(C(=O)NC3CC3)CC2)c(C(N)=O)c1C,-22.89%
20,Cc1ncsc1CNC(=O)N1CCN(Cc2ccccc2)C[C@H]1C,1.865%
21,O=C(CCNc1ncccn1)NCc1ccc(Br)s1,9.501%
